For 14 molecules, Potency results are on record in PubChem BioAssay (NCATS).

Assay [1] is described as follows: Quantitative High-Throughput drug screen in 47 multiple myeloma cell lines against the NCATS MIPE library collection: INA6_PLB cell viability assay (AID 1918965; further: nearly all actives have a fitted effect of over 55% in size). In outline: (§1)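 Approved and investigational drugs from MIPE 4.0 were added by pin tool to 500 cells per well. After 48 hours at 37C, ATP-based CellTiter-Glo luminescence indicated remaining viability.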

A short description of assay [2]: Quantitative High-Throughput drug screen in 47 multiple myeloma cell lines against the NCATS MIPE library collection: Karpas25_ECACC cell viability assay (AID 1918968; further: nearly all actives have a fitted effect of over 35% in size). In outline:
(§2)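 Viability readout: CellTiter-Glo luminescence following 5 min room-temperature incubation with reagent. Prior exposure: 48 h, 37C, humidified 5% CO2, 500 cells per well.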

Assay [3] is described as follows: Quantitative High-Throughput drug screen in 47 multiple myeloma cell lines against the NCATS MIPE library collection: KMS27_JCRB cell viability assay (AID 1918970). Further: nearly all actives have a fitted effect of over 30% in size. In outline:
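KMS27_JCRB myeloma cells, 500 per well, exposed 48 h at 37 C, 5% CO2 to MIPE 4.0 compounds. Viability from ATP by CellTiter-Glo luminescence, normalized to DMSO (100%) and medium-only (0%) wells.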

Assay [4] can be described thus: Quantitative High-Throughput drug screen in 47 multiple myeloma cell lines against the NCATS MIPE library collection: KMS12BM_JCRB cell viability assay (AID 1918971). Further: nearly all actives have a fitted effect of over 35% in size. In outline:
(§3)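 qHTS of the MIPE 4.0 collection: 500 myeloma cells/well, 48 h drug exposure at 37C in 5% CO2, then CellTiter-Glo for 5 min at room temperature before luminescence reading.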

Assay [5] can be described thus: Quantitative High-Throughput drug screen in 47 multiple myeloma cell lines against the NCATS MIPE library collection: KMS12PE_JCRB cell viability assay (AID 1918972). Further: nearly all actives have a fitted effect of over 30% in size. In outline: as §1
Assay [6] in a line: Quantitative High-Throughput drug screen in 47 multiple myeloma cell lines against the NCATS MIPE library collection: KMS26_JCRB cell viability assay (AID 1918975). Further: nearly all actives have a fitted effect of over 45% in size. In outline:
as §3

Assay [7] can be described thus: Quantitative High-Throughput drug screen in 47 multiple myeloma cell lines against the NCATS MIPE library collection: MOLP8_DSMZ cell viability assay (AID 1918977). Further: nearly all actives have a fitted effect of over 45% in size. In outline: (§4)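 MIPE 4.0 approved/investigational drugs; 500 cells/well; 48 h 37 °C humidified 5% CO2; CTG luminescence readout; DMSO = 100%, media = 0% viability.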
Assay [8] can be described thus: Quantitative High-Throughput drug screen in 47 multiple myeloma cell lines against the NCATS MIPE library collection: NCIH929_DSMZ cell viability assay (AID 1918978). Further: nearly all actives have a fitted effect of over 35% in size. In outline: as §4
A short description of assay [9]: Quantitative High-Throughput drug screen in 47 multiple myeloma cell lines against the NCATS MIPE library collection: OCIMY1_PLB cell viability assay (AID 1918979). Further: nearly all actives have a fitted effect of over 35% in size. In outline:
as §4

The nature of assay [10]: Quantitative High-Throughput drug screen in 47 multiple myeloma cell lines against the NCATS MIPE library collection: LP1_DSMZ cell viability assay (AID 1918982). Further: nearly all actives have a fitted effect of over 35% in size. In outline: as §4
The nature of assay [11]: Quantitative High-Throughput drug screen in 47 multiple myeloma cell lines against the NCATS MIPE library collection: KMS34_JCRB cell viability assay (AID 1918985). Further: nearly all actives have a fitted effect of over 40% in size. In outline:
as §4

The nature of assay [12]: Quantitative High-Throughput drug screen in 47 multiple myeloma cell lines against the NCATS MIPE library collection: H1112_PLB cell viability assay (AID 1918967; further: nearly all actives have a fitted effect of over 30% in size). In outline: as §2
Assay [13] is described as follows: Quantitative High-Throughput drug screen in 47 multiple myeloma cell lines against the NCATS MIPE library collection: MM1S_ATCC cell viability assay (AID 1918980). Further: nearly all actives have a fitted effect of over 45% in size. In outline:
as §4

Assay [14] is described as follows: Quantitative High-Throughput drug screen in 47 multiple myeloma cell lines against the NCATS MIPE library collection: MM1R_ATCC cell viability assay (AID 1918981). Further: nearly all actives have a fitted effect of over 35% in size. In outline: as §4
The nature of assay [15]: Quantitative High-Throughput drug screen in 47 multiple myeloma cell lines against the NCATS MIPE library collection: MMM1_PLB cell viability assay (AID 1918976). Further: nearly all actives have a fitted effect of over 35% in size. In outline: as §4
Assay [16] is described as follows: Quantitative High-Throughput drug screen in 47 multiple myeloma cell lines against the NCATS MIPE library collection: KMS28PE_JCRB cell viability assay (AID 1918983). Further: nearly all actives have a fitted effect of over 35% in size. In outline: as §4
Assay [17] can be described thus: Quantitative High-Throughput drug screen in 47 multiple myeloma cell lines against the NCATS MIPE library collection: JJN3_DSMZ cell viability assay (AID 1918966; further: nearly all actives have a fitted effect of over 50% in size). In outline:
as §2

Assay [18] is described as follows: Quantitative High-Throughput drug screen in 47 multiple myeloma cell lines against the NCATS MIPE library collection: KMS21BM_JCRB cell viability assay (AID 1918974). The conditions noted are these: ATP luminescence, 48 h; viability: at 45.8 µM (top of the series) unless noted. In outline: as §2
The nature of assay [19]: Quantitative High-Throughput drug screen in 47 multiple myeloma cell lines against the NCATS MIPE library collection: L363_DSMZ cell viability assay (AID 1918984). Further: nearly all actives have a fitted effect of over 40% in size. In outline:
as §4

Results filed as inconclusive are left out. Active and inactive are the calls of the source. The call rests on the fitted dose curve; in most records, active means well fitted curve in the direction sought with a large enough effect; inconclusive means small, poorly fitted or top-dose-only effect, or another doubt; inactive means no such curve, though single readings can be large; an effect the other way counts as inactive or inconclusive.
Potency means the concentration at half of the fitted maximal effect.

For the molecule `COc1ccccc1N1CCN(CCN(C(=O)C2CCCCC2)c2ccccn2)CC1`, the Potency in assay [1] was 3.72 µM (active); in assay [3], 9.35 µM (active); in assay [5], 18.7 µM (active); in assay [8], 8.33 µM (active). Also, the Potency result in assay [2], in assay [4], in [6], in assay [7], in [9] and in assay [10] was “inactive” in each case. Besides, the Potency entry in [11] is “inactive”.

Regarding `CC1Cc2ccccc2N1NC(=O)c1ccc(Cl)c(S(N)(=O)=O)c1` (stereo unspecified), the Potency entry in [12], in assay [2], in [3], in [4], in [5] and in [7] was “inactive” throughout. For the same molecule, the Potency result in assay [8], in assay [9], in assay [14], in assay [10] and in assay [11] was “inactive” throughout. In addition, the Potency in [13] was 16.6 µM (active).

As for `COc1ccc2cc([C@H](C)C(=O)O)ccc2c1`, the Potency entry in assay [12], in assay [5], in [6], in assay [7], in [8] and in assay [13] was “inactive” each time. The Potency entry in assay [14], in assay [10] and in assay [11] was “inactive” throughout. Further, the Potency in assay [2] is 20.9 µM (active); in assay [15] it was 16.6 µM (active).

As to `CCC[C@@H]1C[C@@H](C(=O)N[C@@H]([C@H]2O[C@H](SC)[C@H](O)[C@@H](O)[C@H]2O)[C@@H](C)O)N(C)C1`, the Potency entry in [12], in assay [2], in assay [5], in assay [6], in [7] and in assay [8] was “inactive” in each case. Besides, the Potency result in [13], in assay [14], in [10] and in assay [16] was “inactive” in each case. In addition, the Potency in [4] was 2.64 µM (active).

`CCCS(=O)c1ccc2nc(NC(=O)OC)[nH]c2c1` (stereo unspecified): the Potency was 11.8 µM (active) in assay [17], 20.9 µM (active) in assay [4], 10.5 µM (active) in [6] and 16.6 µM (active) in [10]. Moreover, the Potency result in assay [8] was “inactive”.

Turning to `CCN(CC)CCOc1ccc(Nc2ncc3cc(-c4c(Cl)cccc4Cl)c(=O)n(C)c3n2)cc1`, the Potency in assay [12] is 5.9 µM (active); in assay [2], 0.0209 µM (active); in assay [3], 0.132 µM (active); in assay [4], 2.35 µM (active); in assay [5], 0.0105 µM (active); in assay [6], 5.26 µM (active). Further, the Potency in assay [7] was 0.059 µM (active); in assay [8], 1.87 µM (active); in assay [9] it was 2.96 µM (active); in assay [13], 2.35 µM (active); in assay [14] it was 1.32 µM (active); in assay [10] it was 1.87 µM (active). In addition, the Potency in assay [16] was 1.18 µM (active); in [11], 0.166 µM (active).

Regarding `COc1cc2c(cc1OC)C1CC(=O)C(CC(C)C)CN1CC2` (stereo unspecified), the Potency entry in assay [12], in [2], in assay [3], in [6], in assay [8] and in assay [9] was “inactive” each time. For the same molecule, the Potency entry in assay [14], in assay [10] and in assay [16] was “inactive” each time. The Potency in assay [18] and in assay [15] was 20.9 µM (active) in each case.

For `O=C1CCc2ccc(OCCCCN3CCN(c4cccc(Cl)c4Cl)CC3)cc2N1`, the Potency in assay [17] is 18.7 µM (active); in [2] it was 16.6 µM (active); in [4], 11.8 µM (active); in assay [5], 5.26 µM (active); in [15], 20.9 µM (active); in assay [16], 18.7 µM (active). The Potency entry in assay [9] is “inactive”.

For `Cc1nccn1CC1CCc2c(c3ccccc3n2C)C1=O` (stereo unspecified), the Potency result in [17], in assay [3] and in assay [14] was “inactive” each time. Also, the Potency in [8] was 26.4 µM (active); in assay [13] it was 26.4 µM (active); in [16] it was 20.9 µM (active).

Turning to `COC1=C(OC)C(=O)C(CCCCCCCCCCO)=C(C)C1=O`, the Potency in assay [17] was 18.7 µM (active); in assay [2], 13.2 µM (active); in assay [4], 16.6 µM (active); in assay [5], 18.7 µM (active); in assay [6] it was 23.5 µM (active); in assay [15], 20.9 µM (active). Also, the Potency in [8] is 23.5 µM (active); in assay [16], 14.8 µM (active); in [19], 14.8 µM (active). Further, in [9], the Potency entry was “inactive”.

Take `NS(=O)(=O)c1cc(C(=O)O)c(NCc2ccco2)cc1Cl`: the Potency result in assay [12], in [2], in assay [3], in assay [4], in assay [5] and in assay [8] was “inactive” each time. For the same molecule, the Potency entry in [9], in [14], in assay [10], in assay [16], in [19] and in assay [11] was “inactive” in each case. The Potency in assay [6] is 0.209 µM (active).

Take `Oc1ccc(OCc2ccccc2)cc1`: the Potency result in [12], in assay [2], in assay [3], in assay [5], in assay [8] and in assay [9] was “inactive” throughout. Further, the Potency entry in assay [13], in [14], in [10] and in assay [16] was “inactive” each time. Also, the figures for the Potency in [15] and in [11] were 5.9 µM (active) and 18.7 µM (active), respectively.

Take `O=C(CCc1ccc(O)cc1)c1c(O)cc(O)cc1O`: the Potency in [12] was 0.148 µM (active); in assay [2], 0.187 µM (active); in assay [3], 1.05 µM (active); in assay [4], 0.332 µM (active); in assay [6], 0.166 µM (active); in assay [15] it was 0.132 µM (active). Further, the figures for the Potency in assay [14] and in [16] were 0.148 µM (active) and 0.935 µM (active), respectively.

As for `CCC(C)(Oc1ccc(C2(c3ccc(OC(C)(CC)C(=O)O)cc3)CCCCC2)cc1)C(=O)O` (stereo unspecified), the Potency entry in assay [12], in assay [3], in [5], in assay [7], in assay [8] and in assay [9] was “inactive” throughout. The Potency entry in assay [14], in assay [10] and in [19] was “inactive” in each case. Further, the Potency in assay [2] is 13.2 µM (active).
